Screens: PubChem BioAssay, National Center for Advancing Translational Sciences (NCATS)
Most compounds without a hit are left out; they make up all but 0.43% or so of the library.
N370S GC mod – inhibits or activates N370S mutant glucocerebrosidase; Potency, µM (highest dose often 59.4 µM), for inactives: at the highest dose activity change, negative = inhibition, most hits filed as inhibitors; 0.092% of 330,000 active; AID 2101; N370S GC spleen homogenate, 4MU-glucoside fluorescence;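 further: potency means the concentration at half of the fitted maximal effect; 0% = full enzyme activity and -100% = no enzyme basal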
GLA inh pH 4.5 – inhibitors of human alpha-galactosidase A at pH 4.5; P06280; purified enzyme, 4-MU-alpha-Gal fluorescence, pH 4.5; activity change, negative = inhibition, % at 105 µM; 230,000 tested, under 10 active;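 further: 0% = full activity with enzyme and -100% = basal without enzyme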
Target sequence (P06280 whole entry, looked up): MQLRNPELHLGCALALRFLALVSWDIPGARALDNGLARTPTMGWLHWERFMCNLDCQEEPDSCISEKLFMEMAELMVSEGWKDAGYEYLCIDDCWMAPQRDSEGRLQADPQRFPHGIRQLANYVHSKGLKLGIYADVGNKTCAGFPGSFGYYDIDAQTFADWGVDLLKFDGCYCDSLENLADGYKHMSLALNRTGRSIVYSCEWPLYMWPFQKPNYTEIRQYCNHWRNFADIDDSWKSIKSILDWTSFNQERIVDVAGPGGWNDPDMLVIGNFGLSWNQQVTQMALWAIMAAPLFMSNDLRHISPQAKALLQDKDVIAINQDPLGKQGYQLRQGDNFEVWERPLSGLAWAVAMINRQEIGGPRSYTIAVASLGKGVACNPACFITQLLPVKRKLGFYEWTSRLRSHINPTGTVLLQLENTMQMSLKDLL
GAA inh – inhibitors of human lysosomal alpha-glucosidase. P10253. 0.005% of 200,000 active. AID 1466. Potency, µM (doses to about 76.9 µM), for the others: at the top dose activity change, negative = inhibition, most hits filed as inhibitors. purified human GAA, 4-MU-alpha-glucoside fluorescence;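 further: potency means the concentration at half of the fitted maximal effect; plate controls were uninhibited enzyme wells for no effect and no-enzyme background for full effect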
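Human enzyme at 4 nM with 400 uM 4-methylumbelliferyl-alpha-D-pyranoside, citrate/phosphate buffer pH 5.0, 0.005% Tween-20, 20 min at room temperature. Compounds up to 77 uM. 4-MU fluorescence (Ex 365/Em 440) read after NaOH/glycine stop; AC50 from Hill fit.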
aGlu spleen mod – inhibitors or activators of human alpha-glucosidase in spleen homogenate. human spleen homogenate, 4-MU-alpha-glucoside fluorescence. Potency, µM (series often up to 79.9 µM), without a hit: at the top dose activity change, negative = inhibition, usual class: inhibitors. 0.006% of 240,000 active;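 further: potency means the concentration at half of the fitted maximal effect; 0% = enzyme with vehicle and -100% = no enzyme basal signal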
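Enzyme source: human spleen homogenate, 1 ug/well. Buffer 50 mM citric acid/K phosphate pH 5.0, 0.01% Tween-20. 4-MU-alpha-glucoside 1 mM; 37 C x 40 min; NaOH/glycine stop; fluorescence.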
GAA glycogen – alters human alpha-glucosidase cleavage of glycogen; 0.38% of 300,000 active; Potency, µM (series often up to 76.4 µM), inactives show top-dose activity change, negative = inhibition, most hits filed as inhibitors; recombinant GAA, glycogen substrate, Amplex Red glucose oxidase fluorescence; P10253; AID 2100;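 further: potency means the concentration at half of the fitted maximal effect; 0% = full enzyme reaction and -100% = no-enzyme basal signal; the screen sought inhibitors and activators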
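Recombinant human alpha-glucosidase (4 nM final) hydrolysed bovine liver glycogen (30 ug) for 40 min at 37 C in pH 5.0 citrate/phosphate with 0.01% Tween-20. Released glucose detected by glucose oxidase/Amplex Red, Ex 573/Em 610 nm. Compounds up to 77 uM; AC50 from Hill fits.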
GLA spleen mod – inhibits or activates alpha-galactosidase in human spleen homogenate | P06280 | human spleen homogenate, 4MU-alpha-Gal fluorescence, 40 min | AID 2107 | 0.008% of 240,000 active | Potency, µM (highest dose often 80 µM), for inactives: top-dose activity change, negative = inhibition, actives largely listed as inhibitors;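 further: potency means the concentration at half of the fitted maximal effect; 0% = enzyme with vehicle and -100% = no enzyme basal signal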
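Human spleen homogenate (1 ug) was the enzyme source, with 4-methylumbelliferyl-alpha-D-galactopyranoside (1 mM final) in pH 5.0 citrate buffer with 0.01% Tween-20. Compounds were titrated; after 40 min at 37C, NaOH/glycine stop, 4-MU fluorescence read; AC50 from Hill fits.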
Starred values were filed as active, the others as inactive; u = inconclusive; x = no result given; [ ] = another dose, or the depositor's remark. The call rests on the fitted dose curve; in most records, active means well fitted curve in the direction sought with a large enough effect; inconclusive means small, poorly fitted or top-dose-only effect, or another doubt; inactive means no such curve, though single readings can be large; an effect the other way counts as inactive or inconclusive.

SMILES	N370S GC mod	GLA inh pH 4.5	GAA inh	aGlu spleen mod	GAA glycogen	GLA spleen mod
Cc1c(Cc2ccccc2)c(=O)oc2c(O)c(O)ccc12	-10%	5	-9%	3%	5µM*	1%
COc1cc(/C=C(\C#N)C(=O)N2CCCCC2)ccc1O	u	x	x	x	-2%[76.3 µM]	x
COc1cccc(-c2nc(NCCc3c[nH]c4ccc(OC)cc34)c3ccccc3n2)c1	14µM*	-2	x	2%	x	8%
Cc1[nH]c2ccccc2c1C(O)CN1CCN(c2cccc(C(F)(F)F)c2)CC1 (centres undefined)	u	u	u	-6%	-17%	28µM*
CC(C)C[C@H](NC(=O)[C@@H]1CCCN1C(=O)[C@H](CO)NC(=O)[C@H](Cc1ccccc1)NC(=O)CNC(=O)[C@@H]1CCCN1C(=O)[C@@H]1CCCN1C(=O)[C@@H](N)CCCN=C(N)N)C(=O)O	-6%	x	x	4%	x	-8%
COc1ccc(-c2nc3cccc(C)n3c2NCC2CCCO2)cc1O (centres undefined)	7%	5	11%	-1%	-6%	-9%
O=C(O)c1ccc(Nc2nc(-c3ccc([N+](=O)[O-])cc3)nc3ccccc23)cc1	-6%	x	x	x	-9%	x
CCN1CCS/C1=C/C=C/C1=[N+](CC)CCS1	7.9µM*	u	u	u	-9%	-20%
Cc1cccc(NC(=S)N(CCCN2CCOCC2)Cc2ccccn2)c1	u	2	-6%	-2%	5%	0%
C[C@@H]1CC[C@H]2C(=O)NC[C@@H](O)CN2[C@@H]1c1ccc(Br)cc1	12%[12.8 µM]	x	x	3%[17.4 µM]	x	8%[17.5 µM]
Cc1cccc(Cn2c(C)c(C)c3cc(C(=O)NCCN4CCOCC4)ccc32)c1	u	x	x	x	-1%[76.3 µM]	x
COc1cc(/C=N/Nc2nncn2/N=C/c2ccc(O)c(OC)c2)ccc1O	-7%	-3	1%	-5%	10µM*	1%
O=c1n(Cc2cc3c(cc2Cl)OCO3)c(=O)n2n1CC[C@H]1/C(=N\OCc3ccccc3)[C@H]3O[C@@H]3[C@@H](O)[C@@H]12	-2%[12.8 µM]	x	x	2%[17.4 µM]	x	-2%[17.5 µM]
CCCCCC1(C)NC(=S)N(c2ccccc2)N1 (centres undefined)	-5%	-3	-4%	-2%	35µM*	0%
COc1ccc2c(c1)-c1c(sn(-c3ccc(OC)c(OC)c3)c1=S)C(C)(C)N2	-3%	-2	-10%	-3%	22µM*	-14%
COc1cc(-c2nc3sccn3c2Nc2c(C)cccc2C)ccc1O	x	x	x	x	-18%[76.3 µM]	x
CC(C)=CC[C@@H](O)C1=CC(=O)c2c(O)ccc(O)c2C1=O	-15%	x	x	-7%	x	-2%
O=C(NNc1cccc(Cl)n1)c1c(F)cccc1F	6%	15	-4%	x	u	1%
O=C(O)C[C@@H]1C(=O)O[C@@H]2C(COC(=O)c3cc(O)c(O)c(O)c3)O[C@@H](OC(=O)c3cc(O)c(O)c(O)c3)[C@@H](OC(=O)c3cc(O)c(O)c4c3[C@H]1[C@H](O)C(=O)O4)[C@H]2OC(=O)c1cc(O)c(O)c(O)c1 (some centres undefined)	-19%	-1	x	u	1.6µM*	10%
CCOc1ccccc1N1C(=O)CC(N(O)c2ccccc2)C1=O (centres undefined)	-9%	-2	-1%	5%	-12%	12%
CCNc1ccc(C(=O)O)cc1N	-6%	-16	2%	2%	u	2%
COc1ccc(Nc2c3c(nc4ccc(C)cc24)CCC3)cc1	u	x	x	x	-1%	x
COc1ccc(Nc2nc(-c3ccccc3)nc3ccccc23)cc1	u	x	x	x	-13%	x
CCOC(=O)CNc1c(-c2ccc(F)cc2)nc2cnccn12	8%	12	8%	-10%	12µM*	11%
S=C(Nc1ccc(Nc2ccccc2)cc1)N1CCN(c2ncccn2)CC1	-8%	-3	2%	-7%	8.9µM*	2%
CC1Sc2ccc(S(=O)(=O)CCC(=O)Nc3cc(F)ccc3F)cc2NC1=O (centres undefined)	10µM*	x	x	x	x	x
Cc1ccc2nc3c(c(Nc4ccc(O)cc4)c2c1)CCC3	u	x	x	x	13µM*	x
